# Screens: PubChem, National Center for Advancing Translational Sciences (NCATS)
# An excerpt weighted towards active compounds, which were near 3.5% of everything screened.
# Giardia FBPA inh: Giardia lamblia aldolase inhibition; AID 2451; actives 0.71% (n = 290,000); Potency, µM (highest dose often 59.6 µM), for inactives: at the highest dose activity, negative = inhibition, actives largely listed as inhibitors; purified Giardia FBPA; note: % is set by controls: 0 for no effect and ±100 for the full control effect; nearly all actives have a fitted effect of over 55% in size
# Target sequence (A8B2U2 whole entry, looked up): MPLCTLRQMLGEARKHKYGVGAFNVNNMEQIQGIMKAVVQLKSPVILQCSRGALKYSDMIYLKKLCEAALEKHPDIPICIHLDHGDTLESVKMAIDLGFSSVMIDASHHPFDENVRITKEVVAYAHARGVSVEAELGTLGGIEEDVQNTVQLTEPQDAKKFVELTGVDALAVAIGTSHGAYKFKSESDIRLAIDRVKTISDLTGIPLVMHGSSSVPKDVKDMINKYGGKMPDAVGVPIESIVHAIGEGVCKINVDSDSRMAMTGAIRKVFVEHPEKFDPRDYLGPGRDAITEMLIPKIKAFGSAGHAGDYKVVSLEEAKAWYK
#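 Giardia FBPA (40 nM reagent) was preincubated 10 min at RT with compound (up to 57.5 uM final), then substrate plus GAPDH/TPI/NAD/arsenate coupling system with diaphorase/resazurin was added; resorufin fluorescence (525/598 nm) was read after 20 min.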
# LmPK inh: LmPK (Leishmania mexicana) enzyme inhibition. actives 0.37% (n = 290,000). Potency, µM (highest dose often 57.5 µM), without a hit: at the highest dose activity change, negative = inhibition, most hits filed as inhibitors. purified LmPK, Kinase-Glo ATP luminescence, 1 h. Q27686. AID 1721; note: % is set by controls: 0 for no effect and ±100 for the full control effect
#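 qHTS format; LmPK 0.1 nM; substrates PEP 0.5 mM and ADP 0.1 mM. One-hour room-temperature incubation, then coupled luciferase luminescence; 0.5 nM enzyme wells mark activation.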
# NS1 function inh: influenza NS1 inhibition; Potency, µM (highest dose often 46.1 µM), for the others: at the highest dose activity, positive = more growth; actives 0.4% (n = 270,000); AID 2326; calls by dose curve; note: actives are rising curves; nearly all actives have a fitted effect of over 50% in size
#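 Growth recovery, yeast-based: influenza A NS1 expressed in S. cerevisiae causes slow growth, and suppressors are detected by OD600. The parent strain without NS1 is used as positive control.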
# Tb PYK inh: inhibitors of Trypanosoma brucei pyruvate kinase; Q57TT1; TbPYK enzyme, Kinase-Glo Plus ATP luminescence, 45 min; Potency, µM (doses to about 76.8 µM), inactives show at the top dose activity, negative = inhibition, hits mostly inhibitors; actives 0.12% (n = 410,000); note: % is set by controls: 0 for no effect and ±100 for the full control effect; nearly all actives have a fitted effect of over 50% in size
#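 Glycolytic pyruvate kinase of T. brucei was incubated with substrate, test compound and 130 uM ADP for 45 minutes at room temperature. Luminescent Kinase-Glo Plus signal was measured after 10 minutes.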
# RE007 growth inh: less growth of the S. pombe RE007 Vpr strain | S. pombe RE007 Vpr strain, BacTiter-Glo ATP luminescence, 24 h | actives 0.21% (n = 360,000) | AID 651644 | Potency, µM (highest dose often 92.2 µM), inactives show at the top dose activity change, negative = less growth, hits mostly inhibitors; active = well fitted falling curve with a large enough effect; inconclusive = small, poorly fitted or top-dose-only effect; inactive = no such curve, though single readings can be large or run the other way; note: % is set by controls: 0 for no effect and ±100 for the full control effect; nearly all actives have a fitted effect of over 50% in size
#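 Fission yeast RE007 carrying one integrated HIV-1 vpr copy, seeded at OD 0.01 in PMG+AL medium with 23 nL pinned compound. Grown 24 h at 30 degrees; viability read by BacTiter-Glo luminescence after 5 min.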
# Sm TGR block: inhibitors of Schistosoma mansoni thioredoxin glutathione reductase; Q962Y6; purified TGR, DTNB reduction, TNB absorbance 405 nm; Potency, µM (highest dose often 114 µM), without a hit: top-dose activity change, negative = inhibition, actives largely listed as inhibitors; actives 3% (n = 360,000); AID 485364; note: % is set by controls: 0 for no effect and ±100 for the full control effect; nearly all actives have a fitted effect of over 60% in size
#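 Kinetic colorimetric format: TGR-catalysed, NADPH-driven DTNB reduction monitored via TNB absorbance. Enzyme dispensed at 20 nM; compound exposure 15 min at room temperature before reaction start.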
# Active calls of the source: *; ? = inconclusive; / = no result shown; [ ] = another dose, or the depositor's remark. Unless noted, calls come from the whole dose curve; as a rule, active = well fitted curve in the direction sought with a large enough effect; inconclusive = small, poorly fitted or top-dose-only effect, or another doubt; inactive = no such curve, though single readings can be large; an effect the other way counts as inactive or inconclusive. Potency is the fitted concentration of half-maximal effect.
SMILES,Giardia FBPA inh,LmPK inh,NS1 function inh,Tb PYK inh,RE007 growth inh,Sm TGR block
CCOC(=O)c1ccc(NC(=O)Cn2ncc(Cl)c(Cl)c2=O)cc1,-1%,-6%,-16%,-3%,-10%,18µM*
CC(C)C[C@H](NC(=O)c1nc[nH]c1C(=O)NCC(=O)OCc1ccccc1)C(=O)OC(C)(C)C,-5%,-8%,?,1%,10%,-1%
Cc1cc(C)c(NC(=O)CCn2c(=O)c3cccn3c3ccccc32)c(C)c1,/,/,/,1%,/,-6%
O=C(COC(=O)C1CCN(S(=O)(=O)c2cc([N+](=O)[O-])ccc2Cl)CC1)Nc1ncc(Cl)cc1Cl,/,9%,-6%,-1%,15%,40µM*
O=C(CSc1ccc(-c2ccco2)nn1)N1CCCC1,-14%,-13%,/,-20%,-13%,18µM*
CCC(/C=C1\Sc2ccc(OC)cc2N1CCO)=C\c1sc2ccc(OC)cc2[n+]1CCO,?,14µM*,-1%,?,?,11µM*
CCOc1ccccc1CN1CCN(Cc2ccc3cc(F)ccc3n2)CC1CCO (stereo not drawn),-21%,-10%,-3%,-5%,5%,35µM*
Cc1c(/C(O)=C2/C(=O)C(=O)N(CCN3CCOCC3)C2c2ccccn2)cnn1-c1ccccc1 (stereo not drawn),?,-2%,2%,1%,-4%,22µM*
CCC(Cn1nnc2ccccc2c1=O)NC(=O)Nc1ccccc1Cl (stereo not drawn),/,/,/,5%,/,9%
CCOC(=O)c1c(/N=C/c2c(O)n(-c3ccccc3F)c(=S)[nH]c2=O)sc2c1CCCC2,18µM*,3%,-2%,-22%,-17%,11µM*
CS(=O)(=O)N(CC(=O)NCc1ccco1)c1ccccc1Cl,0%,-8%,1%,0%,0%,40µM*
Cc1cccc(NC(=O)c2cc(NC(=O)c3ccco3)ccc2N2CCCCC2)c1,5%,-3%,2%,-5%,1%,0%
COc1cc(Nc2nc(-c3ccccc3)c3cc(C)ccc3n2)cc(OC)c1OC,-21%,2%,-9%,-13%,4%,40µM*
COc1ccc(-n2c(C)cc(C(=O)CCl)c2C)cc1,1%,-7%,3%,-2%,-48%,4µM*
Cc1ccn2c(=O)c(C(=O)NCCc3ccc(S(N)(=O)=O)cc3)c(O)nc2c1,/,/,/,-3%,/,0%
Cc1ccnc(SC2CC(=O)N(c3ccc([N+](=O)[O-])cc3)C2=O)n1 (stereo not drawn),-8%,-2%,-4%,0%,-16%,22µM*
CC1CCN(c2cc(N3CCOCC3)c([N+](=O)[O-])cc2F)CC1,2%,5%,-60%,-4%,-4%,-12%
CCOc1ccc(NC(=O)Cn2c(=O)n(CCc3ccccc3)c(=O)c3c4c(sc32)CN(C(C)=O)CC4)cc1,/,/,/,-9%,/,5%
O=C(Nc1ccc(Br)cc1F)C1CCN(c2nc3ccccc3[nH]2)CC1,/,/,/,-9%[15.4 µM],/,0%
CC(C)(C)c1ccc(-c2noc(CCC(=O)Nc3cccc(Cl)c3)n2)cc1,/,/,/,0%,/,13%
O=C(COc1ccccc1F)N1N=C(c2cccs2)CC1c1ccco1 (stereo not drawn),/,/,/,-4%,13%,25µM*
CCCOc1ccc(N2C(=O)CC(N(Cc3ccccc3)N=O)C2=O)cc1 (stereo not drawn),-2%,4%,-6%,2%,-12%,6%
COc1ccc(N2CCN(C(=O)c3ccc(C)c(NC(=O)c4ccco4)c3)CC2)cc1,/,0%,16%,-6%,-17%,1.8µM*
CCOC(=O)c1[nH]c(=O)[nH]c1CSc1ccccn1,-1%,7%,-3%,-6%,-26%,14µM*
O=Nc1ccc(NOC(=O)c2ccccc2)cc1,-12%,13µM*,-20%,?,10µM*,5%
SMILES,Giardia FBPA inh,LmPK inh,NS1 function inh,Tb PYK inh,RE007 growth inh,Sm TGR block
Cc1nn(CC(=O)NC2C(=O)N3C(C(=O)O)=C(CSc4nnnn4C)CSC23)cc1Br (stereo not drawn),?,21%,/,-1%,0%,20µM*
Cc1c(Nc2cc(Cl)c3nonc3c2[N+](=O)[O-])c(=O)n(-c2ccccc2)n1C,-14%,0%,/,?,0%,-18%
O=c1c2c([nH]c3ccccc13)CCCC2,-5%,2%,-32%,-5%,23%,4%
C[C@H]1CC2[C@@H]3CCC4=CC(=O)C=C[C@]4(C)[C@@]3(Cl)[C@@H](O)C[C@]2(C)[C@@]1(O)C(=O)CO (stereo partly drawn),3%,/,-13%,/,/,/
Cc1ccc(-n2ncc3c(N(CC(C)C)CC(C)C)ncnc32)c(C)c1,/,/,/,1%,/,-5%
O=C1NC(=O)C(Cc2cccs2)C(=O)N1,3%,-2%,2%,?,-14%,40µM*
Cc1cc(C)c(NC(=O)CSc2n[nH]c(-c3ccccc3Cl)n2)c(C)c1,/,/,/,-7%,/,-4%
Cc1ccc(C(=O)c2coc3c2C(=O)C(=O)c2ccccc2-3)cc1,2.8µM*,6%,-16%,-19%,?,?
CC1CCCN(c2cc3c(cc2F)c(=O)c(S(=O)(=O)c2cccc(Cl)c2)cn3C)C1 (stereo not drawn),/,/,/,0%,/,2%
CS(=O)(=O)c1ccc(N)c(SSc2cc(S(C)(=O)=O)ccc2N)c1,/,/,/,3.5µM*,7%,-4%
COc1cccc(Cn2c(NCc3ccco3)nc3c2c(=O)n(C)c(=O)n3C)c1,-8%,7%,-6%,-17%,22%,-29%
C[C@@H]1CC[C@H]2C(=O)O[C@H](CN=[N+]=[N-])CN2[C@@H]1c1ccc(Br)cc1,-4%[12.9 µM],/,/,/,/,/
CNC(=O)c1c(NC(=O)c2ccco2)sc2c1CCCC2,/,-4%,-55%,-1%,-11%,-21%
Cc1ccsc1/C=N/Nc1nc2ccccc2[nH]1,2%,14µM*,-22%,-22%,-8%,-11%
COc1ccc(C(=O)Nc2cc(-c3cccc(C)c3)nn2-c2ccccc2)cc1,/,/,/,3%,/,1%
COc1ccc(C(C#N)=C2C=CC(=NO)C=C2)cc1,0%,-4%,-92%,-15%,?,-4%
Nc1ncnc2c([C@@H]3O[C@@H](CO)[C@H](O)[C@@H]3O)nsc12,/,/,-4%,/,/,/
O=C(COC(=O)c1cccs1)c1ccccc1,4%,14µM*,-5%,-6%,?,0%
Cc1cccc(C)c1OCc1nc2c3cnn(-c4ccccc4Br)c3ncn2n1,/,/,/,2%,/,2%
Cc1ccc(-n2c(-c3ccco3)n[nH]c2=S)cc1,6%,?,0%,6.3µM*,7%,7%
O=C1CC(c2nc3ccccc3n2CCCCOc2ccccc2)CN1c1ccccc1Cl (stereo not drawn),/,/,/,1%,/,-2%
O=C(NCc1cccnc1)/C(=C/c1ccc(-c2ccc(Cl)cc2)o1)S(=O)(=O)c1ccccc1,-2%,-8%,-18%,-1%,-4%,20µM*
O=C(COc1ccc(Cl)cc1)N1CCCC1,-1%,-3%,7%,-5%,-4%,-23%
COC(=O)C1=C(C)NC(=O)/C1=C\c1cc(C)n(-c2ccc(F)cc2)c1C,?,-1%,4%,1%,-17%,/
